In the supplement of paper PMC13380429:

Test system: Vero E6 infected with SARS-CoV-2
Experiment: inhibition of SARS-CoV-2 cytopathic effect; higher = more antiviral protection, active = above 15
Conditions: 48 h

Measured: inhibition of SARS-CoV-2 cytopathic effect

Cc1cc2nc3c(=O)[nH]c(=O)nc-3n(C[C@H](O)[C@H](O)[C@H](O)COP(=O)(O)O)c2cc1C [riboflavin-5-phosphate-sodium]
inactive: 1 nM 0.5% | 8.33 nM 3.45% | 100 nM -0.48% | 833.33 nM 1.47% | 10000 nM 0.24%

N#Cc1ccc(-c2ccc(S(=O)(=O)Nc3cccc(N)n3)cc2)cc1
inactive: 1 nM 0.14% | 8.33 nM 3.14% | 100 nM -0.56% | 833.33 nM 0.76% | 10000 nM 1.78%

COC[C@@H](NC(C)=O)C(=O)NCc1ccccc1 [Lacosamide]
inactive: 1 nM -11.7% | 8.33 nM -10.6% | 100 nM -8.79% | 833.33 nM -10.4% | 10000 nM -12.7%

Oc1c(I)cc(I)c2cccnc12 [iodoquinol]
inactive: 1 nM -0.28% | 8.33 nM 2.09% | 100 nM -1.12% | 833.33 nM 1.46% | 10000 nM 0.59%

CNCC[C@H](Oc1cccc2ccccc12)c1cccs1 [duloxetine]
inactive: 1 nM -2.53% | 8.33 nM -0.71% | 100 nM 0.92% | 833.33 nM -2.04% | 10000 nM -6.87%

CC(C)(N)c1nc(-c2ccc(OC(F)(F)F)cc2)c[nH]1
inactive: 1 nM 0.82% | 8.33 nM 0.2% | 100 nM 2.45% | 833.33 nM 1.1% | 10000 nM -2.65%

CCOC(=O)c1ccccc1OC(=O)CCCCCCCC(=O)Oc1ccccc1C(=O)OCC
inactive: 1 nM 6.82% | 8.33 nM 0.93% | 100 nM -6.73% | 833.33 nM -0.1% | 10000 nM -6.2%

OC[C@H]1O[C@@H](n2cnc3c(N[C@H]4CCC[C@@H]4O)ncnc32)[C@H](O)[C@@H]1O
inactive: 1 nM 4.79% | 8.33 nM 4.09% | 100 nM 3.63% | 833.33 nM -0.63% | 10000 nM 0.91%

CN1CCN(C2=Cc3ccccc3Oc3ccc(Cl)cc32)CC1
inactive: 1 nM 1.06% | 8.33 nM 0.31% | 100 nM -0.45% | 833.33 nM -1.6% | 10000 nM -1.46%

CCCc1cc(=O)[nH]c(=S)[nH]1 [propylthiouracil]
inactive: 1 nM 3.65% | 8.33 nM -8.68% | 100 nM 2.66% | 833.33 nM 2.01% | 10000 nM -1.99%

CCCCOC(=O)c1ccccc1Nc1cccc(C(F)(F)F)c1 [ufenamate]
inactive: 1 nM 2.83% | 8.33 nM 2.78% | 100 nM 0.41% | 833.33 nM 1.79% | 10000 nM 0.16%

COc1ccc(NC(=O)c2ccc(C(=N)N(C)C)cc2)c(C(=O)Nc2ccc(Cl)cn2)c1 [betrixaban]
inactive: 1 nM -1.01% | 8.33 nM 0.96% | 100 nM -0.6% | 833.33 nM 1.17% | 10000 nM -3.48%

CN1CCN(C(=O)C2C(C(=O)O)[C@H]3CC[C@@H]2O3)CC1 (stereo not given in full)
inactive: 1 nM -1.86% | 8.33 nM 0.2% | 100 nM 0.49% | 833.33 nM 0.2% | 10000 nM -0.43%

Cc1cc(O)c2c(=O)c3c(O)cc(O)c4c5c(O)cc(O)c6c(=O)c7c(O)cc(C)c8c1c2c(c34)c(c78)c65 [hypericin]
inactive: 1 nM 3.48% | 8.33 nM -1.72% | 100 nM -6.89% | 833.33 nM -0.08% | 10000 nM -4.81%

CC(C)(C)c1ccc(CN(Cc2cccc(OCC(=O)O)c2)S(=O)(=O)c2cccnc2)cc1 [evatanepag]
inactive: 1 nM -1.15% | 8.33 nM -0.63% | 100 nM -1.94% | 833.33 nM -1.15% | 10000 nM -2.53%

N[C@@H](Cc1ccc(Cl)cc1)C(=O)O (racemic) [fenclonine-(+/-)]
inactive: 1 nM 1.09% | 8.33 nM 0.73% | 100 nM 0.7% | 833.33 nM 4.29% | 10000 nM 3%

C=CCN1CC[C@]2(C)c3cc(O)ccc3C[C@H]1[C@H]2C
inactive: 1 nM 1.28% | 8.33 nM 1.94% | 100 nM -1.86% | 833.33 nM 0.86% | 10000 nM 1.02%

O=C(O)CCCCN(CCc1ccccc1OCc1ccc(CCc2ccccc2)cc1)Cc1ccc(C(=O)O)cc1 [cinaciguat]
inactive: 1 nM 1.27% | 8.33 nM 2.69% | 100 nM 2.55% | 833.33 nM 2.26% | 10000 nM -3.15%

COc1cc2nccc(Oc3ccc(NC(=O)Nc4ccc(F)cc4F)c(F)c3)c2cc1OC
inactive: 1 nM -0.54% | 8.33 nM 1.76% | 100 nM 4.46% | 833.33 nM 4.37% | 10000 nM 5.75%

CCOc1cc(N2CCC(O)CC2)ccc1Nc1ncc2c(n1)N(C)c1ccccc1C(=O)N2C
inactive: 1 nM 1.68% | 8.33 nM 1.49% | 100 nM 1.28% | 833.33 nM -1.36% | 10000 nM -1.31%

Cc1cc(=O)n(-c2ccccc2)n1C [phenazone]
inactive: 1 nM 1.97% | 8.33 nM -0.88% | 100 nM -1.01% | 833.33 nM -0.52% | 10000 nM 0.53%

CC(C)(C)c1cc(C(C)(C)C)c(NC(=O)c2c[nH]c3ccccc3c2=O)cc1O [ivacaftor]
inactive: 1 nM -1.65% | 8.33 nM 1.11% | 100 nM -2.96% | 833.33 nM -10.4% | 10000 nM -4.71%

CC(C)[N+](C)(CCOC(=O)C1c2ccccc2Oc2ccccc21)C(C)C [propantheline]
inactive: 1 nM 0.61% | 8.33 nM 0.91% | 100 nM -0.81% | 833.33 nM -1.32% | 10000 nM -0.04%
